Nine compounds from PubChem BioAssay (Tox21) can be followed below.

Assay [1] is described as follows: qHTS assay to identify small molecule agonists of the constitutive androstane receptor (CAR) signaling pathway - cell viability counter screen (AID 1224836). Further: nearly all actives have a fitted effect of over 45% in size. The method, boiled down: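 Multiplexed viability check: HepG2-CYP2B6-hCAR cells, 15-point compound dosing, 0.75 uM PK11195 final, 23 h at 37 C, CellTiter-Fluor fluorescence.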
The nature of assay [2]: qHTS assay to identify small molecule antagonists of the constitutive androstane receptor (CAR) signaling pathway - cell viability counter screen (AID 1224837). Further: nearly all actives have a fitted effect of over 45% in size. The method, boiled down:
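In quantitative HTS format, compounds at 15 concentrations were applied to HepG2 cells double-transfected with hCAR and CYP2B6-2.2kb under 50 nM CITCO stimulation; live-cell protease activity was read after 23 hr via CellTiter-Fluor.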

The target in assay [3] is Nuclear receptor subfamily 1 group I member 3 (Homo sapiens) (UniProt Q14994). The experiment in a line: qHTS assay to identify small molecule antagonists of the constitutive androstane receptor (CAR) signaling pathway (AID 1224838). Further: nearly all actives have a fitted effect of over 40% in size. The method, boiled down: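 CITCO-stimulated (50 nM final) HepG2 cells stably transfected with hCAR and CYP2B6-2.2kb luciferase were exposed to compounds at 15 concentrations for 24 h at 37 C/5% CO2. A luciferase reagent was added and luminescence recorded after 30 min.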
Chain of Nuclear receptor subfamily 1 group I member 3 (Homo sapiens) (Q14994 whole entry, looked up): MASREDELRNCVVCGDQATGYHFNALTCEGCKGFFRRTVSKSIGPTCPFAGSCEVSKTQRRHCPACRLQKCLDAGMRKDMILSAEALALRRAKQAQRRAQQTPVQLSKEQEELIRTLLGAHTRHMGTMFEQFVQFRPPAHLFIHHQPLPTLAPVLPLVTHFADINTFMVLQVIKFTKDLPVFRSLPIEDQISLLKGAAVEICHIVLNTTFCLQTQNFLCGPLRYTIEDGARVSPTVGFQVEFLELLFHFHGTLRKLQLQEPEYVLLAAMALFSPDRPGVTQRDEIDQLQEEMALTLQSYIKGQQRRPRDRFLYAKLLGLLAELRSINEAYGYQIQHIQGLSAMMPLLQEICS

Assay [4] has the same target. The experiment in a line: qHTS assay to identify small molecule agonists of the constitutive androstane receptor (CAR) signaling pathway (AID 1224839). Further: nearly all actives have a fitted effect of over 15% in size. Further: potency means the concentration at half of the fitted maximal effect.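 On activation: HepG2 cells stably carrying human CAR and a CYP2B6 luciferase reporter.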 The method, boiled down: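 Using human hepatoma HepG2 cells engineered with hCAR and a CYP2B6-2.2kb reporter, 15-concentration compound series were incubated 24 h alongside PK11195 at 0.75 uM final, with luminescence quantified afterwards.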

The nature of assay [5]: qHTS assay to identify small molecule antagonists of the estrogen related receptor signaling pathway with the pleiotropic PPARgamma coactivator (PGC) from Tox21 10K library - cell viability counter screen (AID 1224840; active means well fitted cell-killing curve with a large enough effect in the repeat runs, not every such curve was filed as active; further: nearly all actives have a fitted effect of over 40% in size). The method, boiled down: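 Viability counter screen, PGC/ERR cells: 17.5 h compound exposure at 37 C, CellTiter-Fluor fluorescence endpoint.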
The target in assay [6] is Thyrotropin receptor (Homo sapiens) (UniProt P16473). The experiment in a line: qHTS assay to identify small molecule agonists of the thyroid stimulating hormone receptor (TSHR) signaling pathway (AID 1224843; calls by dose curve; further: nearly all actives have a fitted effect of over 45% in size; further: potency means the concentration at half of the fitted maximal effect). The method, boiled down: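 Agonist-mode screen: TSHR HEK293 cells received test chemicals for half an hour at room temperature, then HTRF cAMP detection reagents for one hour prior to fluorescence measurement. Each chemical ran as a 15-concentration series, triplicated.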
Chain of Thyrotropin receptor (Homo sapiens) (P16473 whole entry, looked up): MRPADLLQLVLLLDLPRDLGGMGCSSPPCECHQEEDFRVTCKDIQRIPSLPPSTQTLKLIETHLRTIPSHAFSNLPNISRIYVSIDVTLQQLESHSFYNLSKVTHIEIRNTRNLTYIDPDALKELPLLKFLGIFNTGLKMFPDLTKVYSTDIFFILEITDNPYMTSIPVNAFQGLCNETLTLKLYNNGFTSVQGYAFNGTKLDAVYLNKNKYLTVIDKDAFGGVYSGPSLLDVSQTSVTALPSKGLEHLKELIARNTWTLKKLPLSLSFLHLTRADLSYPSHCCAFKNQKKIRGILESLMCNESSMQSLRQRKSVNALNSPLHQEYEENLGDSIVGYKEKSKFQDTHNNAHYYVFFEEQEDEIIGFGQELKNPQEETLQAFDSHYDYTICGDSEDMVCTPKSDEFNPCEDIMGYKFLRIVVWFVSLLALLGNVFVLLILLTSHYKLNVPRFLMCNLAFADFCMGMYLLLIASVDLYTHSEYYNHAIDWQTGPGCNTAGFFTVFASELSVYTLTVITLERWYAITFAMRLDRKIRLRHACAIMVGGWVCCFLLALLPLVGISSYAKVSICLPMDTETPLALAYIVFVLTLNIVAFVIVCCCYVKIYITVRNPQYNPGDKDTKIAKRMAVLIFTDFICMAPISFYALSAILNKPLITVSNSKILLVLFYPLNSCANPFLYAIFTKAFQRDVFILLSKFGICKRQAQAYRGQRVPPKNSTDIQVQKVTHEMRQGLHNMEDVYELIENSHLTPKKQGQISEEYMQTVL

Assay [7] is described as follows: qHTS assay to identify small molecule agonists of the hypoxia (HIF-1) signaling pathway - cell viability counter screen (AID 1224844; calls by dose curve; further: nearly all actives have a fitted effect of over 50% in size). The method, boiled down: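 Same wells as the HIF-1 reporter screen; ME-180 cells carrying HRE-bla, 17 hr treatment at 37C; CellTiter-Glo luminescence read after 30 min at room temperature.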
The nature of assay [8]: qHTS assay to identify small molecule agonists of H2AX (AID 1224845; active means well fitted activation curve with a large enough effect in the signal ratio in the repeat runs, not every such curve was filed as active; the % refers to the signal ratio). The method, boiled down: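 Wild-type CHO-K1 cells, plated overnight, exposed 3hr at 37C to 15 concentrations (0.76% DMSO final). Lysed, then HTRF anti-pH2AX (S139) cryptate and anti-H2AX-d2 antibodies, 24 hr room temperature; 665/620 nm emission read.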
A short description of assay [9]: qHTS assay to identify small molecule agonists of the hypoxia (HIF-1) signaling pathway (AID 1224846; active means well fitted activation curve with a large enough effect in the signal ratio in the repeat runs, not every such curve was filed as active; the % refers to the signal ratio). The method, boiled down:
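In ME-180 cells bearing an HRE-bla construct, 17 h treatment with DMSO-dissolved compounds at 37C was followed by CCF4-AM loading to quantify reporter induction.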

A short description of assay [10]: qHTS assay to identify small molecule agonists of H2AX - cell viability counter screen (AID 1224847; calls by dose curve; further: top concentration of the series differs between compounds; nearly all actives have a fitted effect of over 30% in size). The method, boiled down:
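After overnight plating of 1000 CHO-K1 cells per well, a 15-concentration compound series was applied for 3 hr at 37C. Luminescence from CellTiter-Glo, read following 30 min at room temperature, reflected cell viability.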

Assay [11] can be described thus: qHTS RealTime-Glo MT Cell Viability Assay in HepG2 cells - 24 hour (AID 1224867). Further: nearly all actives have a fitted effect of over 50% in size. The method, boiled down:
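HepG2 cells were seeded at 600 cells/well together with NanoLuc luciferase and a cell-permeant prosubstrate, preincubated 5 h at 37 C/5% CO2, then pin-dosed with compounds in DMSO. Nonlytic luminescence from viable cells was read at each time point.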

The nature of assay [12]: qHTS RealTime-Glo MT Cell Viability Assay in HEK293 cells - 32 hour (AID 1224868). Further: nearly all actives have a fitted effect of over 50% in size. Further: potency means the concentration at half of the fitted maximal effect. The method, boiled down:
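HEK293 cells were seeded at 600 cells/well together with NanoLuc luciferase and cell-permeant prosubstrate, preincubated 5 h at 37 C/5% CO2, then given compound in DMSO by pintool. Luminescence from viable-cell prosubstrate reduction was read repeatedly over 40 h.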

The nature of assay [13]: A CellTox Green Cytotoxicity Assay to monitor cytotoxicity in HEK293 cells - 0 hour (AID 1224869). Further: nearly all actives have a fitted effect of over 50% in size. The method, boiled down: (§1)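 Homogeneous no-lysis format: HEK293 cell suspension mixed with CellTox Green reagent, seeded, incubated 5 h at 37 C/5% CO2, then dosed by pintool with compound in DMSO.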
Assay [14] in a line: A CellTox Green Cytotoxicity Assay to monitor cytotoxicity in HEK293 cells - 40 hour (AID 1224871). Further: nearly all actives have a fitted effect of over 45% in size. The method, boiled down: as §1
Assay [15] is described as follows: qHTS assay to identify small molecule antagonists of the estrogen related receptor signaling pathway with the pleiotropic PPARgamma coactivator (PGC) from Tox21 10K library (AID 1224841; call rule not given here). The method, boiled down:
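In the PGC/ERR line, DMSO solutions of test chemicals are pin-delivered to 2,000 cells/well six hours after dispensing. Following eighteen hours' incubation, One-Glo reagent is added and luminescence recorded.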

Assay [16] can be described thus: qHTS assay to identify small molecule agonists of the estrogen related receptor signaling pathway with the pleiotropic PPARgamma coactivator (PGC) from Tox21 10K library (AID 1224842). Further: nearly all actives have a fitted effect of over 15% in size. The method, boiled down:
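PGC/ERR reporter cell line, 2,000 cells per well, incubated 6 h at 37 C before 23 nL compound in DMSO was added. After 18 h at 37 C, One-Glo luminescence read following 30 min at room temperature.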

Assay [17] can be described thus: qHTS assay to identify small molecule antagonists of the estrogen related receptor (ERR) signaling pathway from Tox21 library (AID 1224848). Further: nearly all actives have a fitted effect of over 50% in size. The method, boiled down:
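Quantitative high-throughput format: ERR reporter cells (2,000/well) pre-incubated 6 h, treated 18 h at 37 C with compounds in DMSO alongside positive and negative controls, then read by ONE-Glo luminescence.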

The nature of assay [18]: qHTS assay to identify small molecule agonists of the estrogen related receptor (ERR) signaling pathway from Tox21 library (AID 1224849; calls by dose curve; further: nearly all actives have a fitted effect of over 15% in size). To be noted: ERR reporter cell line, ONE-Glo luciferase, 18 h; at 92.4 µM (top of the series) unless noted. The method, boiled down: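 Reporter cells (ERR, NTP source) treated with Tox21 10K compounds 18 h, 37 C. Readout: ONE-Glo luminescence, 30 min RT.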

Assay [19] in a line: qHTS RealTime-Glo MT Cell Viability Assay in HepG2 cells - 40 hour (AID 1224870). Further: nearly all actives have a fitted effect of over 50% in size. The method, boiled down:
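HepG2 cells (600/well) mixed with RealTime-Glo MT reagent, settled 5 h at 37 C/5% CO2 before compound addition. Nonlytic NanoLuc luminescence from viable-cell prosubstrate reduction read repeatedly during 40 h treatment at 37 C.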

A number with no mark means an inactive call. Inconclusive results are not listed. The source made the active and inactive calls. Unless noted, the call rests on the fitted dose curve; in most records, active means well fitted curve in the direction sought with a large enough effect in the repeat runs; inconclusive means weak or mixed curves; inactive means no such curve, though single readings can be large; an effect the other way counts as inactive or inconclusive.
On the % scale 0 is the no-effect control and ±100 the full control effect.

Take `O=C(/N=N/C(=O)OCc1ccccc1)OCc1ccccc1`: the Potency entry in assay [1], in [2], in assay [10], in assay [12] and in [14] was “inactive” each time. For the same compound, the outcome in [3], in assay [5], in [7], in assay [8], in assay [9] and in assay [11] was inactive. Also, the call in [13] was inactive. The Potency in assay [4] is 54.5 µM (active); in [6], 24.3 µM (active).
For the compound `CC(C)=CCOC(=O)c1ccccc1`, the Potency result in assay [1], in assay [2], in assay [15], in assay [6], in assay [10] and in [17] was “inactive” in each case. Moreover, the Potency result in assay [12] is “inactive”. The compound was called inactive in assay [5], in assay [16], in assay [7], in [8], in assay [9] and in assay [11]. The outcome in [13] and in assay [19] was inactive. For the same compound, the activity change, positive = activation in [18] was 2.82%.
`CCOCCOC(=O)/C=C/c1ccc(OC)cc1`: the Potency result in assay [1], in assay [2], in [6], in assay [10], in assay [12] and in assay [14] was “inactive” throughout. Moreover, the compound was called inactive in assay [3], in [5], in [7], in assay [8], in assay [9] and in assay [13]. Besides, the compound was called inactive in assay [19].
Consider `O=C(Nc1ccc(Cl)c(Cl)c1)C1CC1`, for which the Potency result in assay [1], in [2], in assay [15], in [6], in assay [10] and in [14] was “inactive” throughout. In addition, the compound was classed as inactive in [3], in assay [5], in [16], in assay [7], in assay [8] and in assay [9]. In addition, the compound was classed as inactive in [19]. In assay [18], the activity change, positive = activation is -22.3% [at 42.5 µM]. The Potency in assay [12] is 9.52 µM (active).
Take `O=C(NCC(O)CO)c1c(I)c(C(=O)NCC(O)CO)c(I)c(N(CCO)C(=O)CO)c1I` (stereo not drawn): the Potency entry in [1], in assay [2], in assay [4], in assay [6], in assay [10] and in [12] was “inactive” throughout. Also, in assay [14], the Potency result was “inactive”. The compound was classed as inactive in assay [3], in assay [5], in assay [7], in assay [8], in [11] and in assay [19]. Further, the activity change, positive = activation in [18] is 5.02% [at 42.5 µM].
For the compound `CCOC(=O)c1ccc(OC(=O)CCCCCN=C(N)N)cc1`, the Potency entry in assay [1], in assay [2], in [6], in [12] and in assay [14] was “inactive” throughout. Further, the compound was classed as inactive in assay [3], in assay [5], in [7], in [8], in [13] and in [19].
Consider `Cc1[nH]cnc1-c1ccc(Cl)cc1`, for which the Potency entry in assay [1], in assay [2], in assay [6], in assay [10], in assay [12] and in assay [14] was “inactive” each time. Moreover, the compound was classed as inactive in assay [3], in assay [5], in assay [7], in [8], in assay [9] and in assay [11]. In addition, the compound was called inactive in [13] and in assay [19].
Turning to `CCCCCCOc1ccccc1C(N)=O`, the Potency entry in assay [1], in assay [2], in assay [6], in [10] and in assay [14] was “inactive” throughout. In addition, the outcome in assay [5], in assay [8], in [9], in [11] and in [19] was inactive. Further, in [12], the Potency was 16.9 µM (active).
In the case of `C[C@@H]1O[C@@H](O[C@@H]2[C@@H](O)[C@H](OCCc3ccc(O)c(O)c3)O[C@H](CO[C@@H]3O[C@H](CO)[C@@H](O)[C@H](O)[C@H]3O)[C@H]2OC(=O)/C=C/c2ccc(O)c(O)c2)[C@H](O)[C@H](O)[C@H]1O`, the Potency result in assay [1], in assay [2], in assay [4] and in assay [14] was “inactive” in each case. For the same compound, the call in assay [3], in [5], in assay [7], in assay [9], in assay [11] and in [19] was inactive.
